Many of the other results were omitted from the sample, so hits are more common in it than they were.
Tgondii IFNg: blocks Toxoplasma gondii growth in the presence of IFN-gamma | Toxoplasma gondii growth in IFN-gamma-treated host cells; active compounds read low | activity change, negative = inhibition, % (no concentration beside the values) | 69,000 tested, 3.8% active | AID 1259416; in the data active = activity change below about -70%, passing the limit was not always enough;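 note: host cells are HeLa cells infected with Toxoplasma gondii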
Numbers stand for hits; ! = not confirmed by another sample.

What do the screens show for `CSc1ssc(=Nc2ccc(F)c(F)c2)c1-c1ccccc1`?
Tgondii IFNg: -71

Results for COC(=O)c1cc(CN(C)Cc2cccc3ncccc23)cs1 ?
Tgondii IFNg: inactive

Results for CCN1CCO[C@@H]2CN(C(=O)CC3Cc4ccccc4C3)C[C@@H]2C1 ?
Tgondii IFNg: inactive

What do the screens show for `Cc1c(NC(=O)Cc2ccccc2)c(=O)n(-c2ccccc2)n1C`?
Tgondii IFNg: inactive

Results for Fc1ccc(CSc2nc(Nc3ccc(F)c(F)c3)c3ccccc3n2)cc1 ?
Tgondii IFNg: -80.5

How did O=C(C[C@H]1CC[C@@H]2[C@H](COC[C@@H](O)CN2Cc2nccs2)O1)N1CCC(Cc2ccccc2)CC1 do in these assays?
Tgondii IFNg: inactive

Results for Cc1ccc2c(c1)NC1(CCN(C(=O)Nc3cccc(Br)c3)CC1)c1cccn1-2 ?
Tgondii IFNg: inactive

What do the screens show for `COc1ccc(CCn2nc(C(=O)NC3CC3)c3c2CCN(C(=O)c2ccc(F)cc2Cl)C3)cc1`?
Tgondii IFNg: inactive

Results for CCN1CCN(Cc2cc(C(=O)N3CC=CCC3)no2)CC1 ?
Tgondii IFNg: inactive

How did Cc1ccc(N2CCO[C@H]3CN(C(=O)c4ccoc4C)CC[C@@H]3C2)nn1 do in these assays?
Tgondii IFNg: inactive

Results for CSc1ccc(CNC(=O)c2nnn(Cc3nc(-c4ccc(C)cc4)oc3C)c2C)cc1 ?
Tgondii IFNg: inactive

Results for CCCC(=O)N1C[C@@H]2[C@H](c3ccccc31)[C@@H](CO)N2C(=O)Nc1ccc(F)cc1 ?
Tgondii IFNg: inactive

Results for Nc1[nH]nc2nc3ccccc3nc12 ?
Tgondii IFNg: inactive

Results for CCn1ncc(C2=NOC(C(=O)Nc3cccc(-c4nnco4)c3)C2)c1C (centres undefined) ?
Tgondii IFNg: inactive

Results for CCN1C(=O)[C@@H]2CN(C(C)=O)C[C@H]2C12CCN(C(=O)NCCc1ccccc1)CC2 ?
Tgondii IFNg: inactive

Results for Oc1ccc(CN2CCOc3c(O)cc(-c4cccc(Cl)c4)cc3C2)cc1 ?
Tgondii IFNg: inactive

Results for COc1ccccc1NC(=O)CSc1nc2ccccc2n1CC(=O)N1CCOCC1 ?
Tgondii IFNg: inactive

What do the screens show for `O=C(Nc1ccc(OC(F)(F)F)cc1)c1c(O)c2ccccc2[nH]c1=O`?
Tgondii IFNg: inactive

Results for NC(=O)/N=N/C(N)=O ?
Tgondii IFNg: inactive

Results for O=C(C[C@@H]1CC[C@H]2[C@@H](COC[C@@H](O)CN2C(=O)c2ccncc2)O1)NCc1cc(F)cc(F)c1 ?
Tgondii IFNg: inactive

Results for COc1ccccc1-c1ncc(C2NCCc3[nH]cnc32)cn1 (centres undefined) ?
Tgondii IFNg: inactive

What do the screens show for `Cc1ccc(C(=O)CSc2ncnc3c(-c4ccc(Cl)cc4)nsc23)cc1`?
Tgondii IFNg: -85

How did COc1ccc(CNC(=O)Cn2ncc3c(N4CCN(C)CC4)ncnc32)cc1 do in these assays?
Tgondii IFNg: inactive

What do the screens show for `COc1ccc2c3c([nH]c2c1)[C@H](CO)N(C(=O)c1ccccn1)CC31CCN(S(C)(=O)=O)CC1`?
Tgondii IFNg: inactive

How did C[C@H](CO)N1C[C@H](C)[C@H](CN(C)C)Oc2ccc(NS(C)(=O)=O)cc2C1=O do in these assays?
Tgondii IFNg: inactive

How did CCOC(=O)c1cnc(-c2cccs2)nc1Sc1ccc(Cl)cc1 do in these assays?
Tgondii IFNg: inactive

Results for C[C@H]1[C@H](C)CC[C@]2(C(=O)O)CC[C@]3(C)C(=CC[C@@H]4[C@@]5(C)CC[C@H](O)C(C)(C)[C@@H]5CC[C@]43C)[C@H]12 ?
Tgondii IFNg: -79

What do the screens show for `Cc1ccc(-n2[nH]c(C)c(CC(=O)O)c2=O)cc1`?
Tgondii IFNg: inactive

How did Cc1cc(C(=O)N2CCC(CCn3ccnc3C)CC2)c2ccccc2n1 do in these assays?
Tgondii IFNg: inactive

Results for CC(C)C[C@H](NC(=O)[C@H](Cc1ccccc1)NC(=O)c1cnccn1)B(O)O ?
Tgondii IFNg: -81

Results for O=C(Cn1ncc2c(N3CCN(c4ccccn4)CC3)ncnc21)NCc1ccccc1 ?
Tgondii IFNg: -105

How did O=C(NC1CCC1)[C@H]1C[C@H]2CN(Cc3ccc(F)cc3)C[C@H]1O2 do in these assays?
Tgondii IFNg: inactive

Results for Cc1ccc(CNC(=O)CCC2Nc3c4ccccc4nc(=S)n3C2=O)o1 (centres undefined) ?
Tgondii IFNg: inactive

What do the screens show for `O=C(Nc1ccccc1)c1ccc(CSc2ccc(C(F)(F)F)cn2)o1`?
Tgondii IFNg: inactive

Results for CN(C)CCNC(=O)c1cc2c(s1)CCN2C(=O)C1CC1 ?
Tgondii IFNg: inactive

Results for N#CCSC1=Nc2ccccc2C2=NC(CCC(=O)NCc3cccs3)C(=O)N12 (centres undefined) ?
Tgondii IFNg: inactive

Results for O=c1oc2ccccc2c2c1C(c1ccc3c(c1)OCO3)Nc1ccc3ccccc3c1-2 (centres undefined) ?
Tgondii IFNg: inactive

How did CCn1c(SCc2nc(-c3ccccc3C)oc2C)nc(=O)c2c(C(=O)OC)cc(C)nc21 do in these assays?
Tgondii IFNg: inactive

Results for CCOCC12CCCOC1CCN(Cc1cccs1)C2 (centres undefined) ?
Tgondii IFNg: inactive

Results for N#Cc1ccc(-c2ccc([C@@H]3[C@@H]4CN(Cc5cocn5)C[C@H]3N4)cc2)cc1 ?
Tgondii IFNg: inactive

What do the screens show for `CCCCSc1nc2sc3c(c2c(=O)n1-c1ccc(C)cc1)CCC3`?
Tgondii IFNg: inactive

What do the screens show for `C[C@@H]1CN([C@@H](C)CO)C(=O)c2cccc(NC(=O)c3nc4ccccc4s3)c2O[C@@H]1CN(C)C(=O)Nc1ccc2c(c1)OCO2`?
Tgondii IFNg: inactive

How did Cc1ccc(S(=O)(=O)N(C)C[C@H]2OCCCC[C@H](C)Oc3ccc(NC(=O)c4ccncc4)cc3C(=O)N([C@@H](C)CO)C[C@@H]2C)cc1 do in these assays?
Tgondii IFNg: -97.8

Results for CN(C)[C@@H]1C[C@@H](C(=O)O)N(Cc2ccncc2)C1 ?
Tgondii IFNg: inactive

What do the screens show for `Cn1cc(Cl)c(-c2nc(-c3ccc(Cl)cc3)cs2)n1`?
Tgondii IFNg: inactive

What do the screens show for `C[C@@H]1CN([C@@H](C)CO)C(=O)c2cccc(NC(=O)c3ccncc3)c2O[C@H]1CN(C)Cc1ccc2c(c1)OCO2`?
Tgondii IFNg: inactive

Results for COCCCNC(=O)Cn1ncc2c(N3CCC(C)CC3)ncnc21 ?
Tgondii IFNg: inactive

Results for Cc1ccc(NC(=O)N2CCC(c3nc(C(=O)N4CCCC4)c(C)o3)CC2)c(Cl)c1 ?
Tgondii IFNg: inactive

How did CCN1c2cc(C)ccc2-n2cccc2C12CCN(C(=O)Nc1cccc(Cl)c1)CC2 do in these assays?
Tgondii IFNg: -82.5

What do the screens show for `CCc1ccc(CNC(=O)Cn2ncc3c(N4CCN(c5ccccn5)CC4)ncnc32)cc1`?
Tgondii IFNg: inactive

Results for O=C(CCn1nnc2ccccc21)Nc1nnc(-c2ccc3c(c2)OCO3)s1 ?
Tgondii IFNg: -103

How did COc1ccc(NC(=O)N2CC3(C2)CN(C(C)=O)[C@H](CO)c2[nH]c4cc(OC)ccc4c23)cc1 do in these assays?
Tgondii IFNg: inactive

What do the screens show for `CCCCNc1c(C(=O)OC)c(=O)[nH]c2c(Cl)cccc12`?
Tgondii IFNg: inactive

What do the screens show for `COc1ccc(OCC(=O)N2CCC3(CC2)Nc2cc(OC)ccc2-n2cccc23)cc1`?
Tgondii IFNg: inactive

What do the screens show for `NS(=O)(=O)c1ccc(NC(=O)c2ccc(-c3cc(Cl)ccc3Cl)o2)cc1`?
Tgondii IFNg: -100.3

What do the screens show for `COc1ccc(-c2cc3c(=O)n(Cc4nc(-c5ccc(OC(C)C)cc5)oc4C)ccn3n2)cc1OC`?
Tgondii IFNg: -91.8

What do the screens show for `COc1cccc(NC(=O)C[C@@H]2CC[C@H]3[C@@H](COc4ccc(NC(=O)C5CC5)cc4C(=O)N3C)O2)c1`?
Tgondii IFNg: inactive

What do the screens show for `COc1ccccc1-c1cc2c(=O)n(Cc3nc(-c4cccc(OC)c4OC)oc3C)ccn2n1`?
Tgondii IFNg: inactive

Source: PubChem
